# In PubChem BioAssay (NCATS):
# “And” between values parts separate entries of the source, which are not always exact repeats. Equal values may be shown once. Results filed as inconclusive are left out. Entries that show only a call come without a potency. The source made the active and inactive calls. Unless noted, calls come from the whole dose curve; as a rule, active = well fitted curve in the direction sought with a large enough effect; inconclusive = small, poorly fitted or top-dose-only effect, or another doubt; inactive = no such curve, though single readings can be large; an effect the other way counts as inactive or inconclusive. Where a SMILES comes first, the peptide text is derived from it. [ ]: non-standard residue; d: D form. pGlu = O=C1CC[C@@H](C(=O)O)N1
# Key:
# [1] = target: Cytochrome P450 2D6 (Homo sapiens) (UniProt P10635); assay: Cytochrome P450 family 2 subfamily D member 6 (CYP2D6) small molecule antagonists: luciferase biochemical (cell-free) qHTS assay (AID 1645840; active = well fitted curve in the direction sought with a large enough effect in the repeat runs; an effect the other way counts as inactive or inconclusive; note: nearly all actives have a fitted effect of over 55% in size; note: potency is the fitted concentration of half-maximal effect)
# In short: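 P450-Glo luminescent screen: recombinant CYP2D6 enzyme–proluciferin substrate mix preincubated with compound 10 min at room temperature, then NADPH regeneration added for 1 h at room temperature. Detection reagent added for 20 min; luciferin light read as relative luminescence units.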
# [2] = target: Cytochrome P450 2C9 (Homo sapiens) (UniProt P11712); assay: Cytochrome P450 family 2 subfamily C member 9 (CYP2C9) small molecule antagonists: luciferase biochemical (cell-free) qHTS assay (AID 1645842; active = well fitted curve in the direction sought with a large enough effect in the repeat runs; an effect the other way counts as inactive or inconclusive; note: nearly all actives have a fitted effect of over 55% in size; note: potency is the fitted concentration of half-maximal effect)
# In short: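 Luminescence, after 20 min with luciferin detection reagent, reflected CYP2C9 turnover during a 1 h NADPH-driven reaction at 37C. Enzyme-substrate mix contained 0.4% bovine serum albumin and was preincubated with compound 10 min at room temperature.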
# [3] = Primary qHTS for inhibitors of nuclear receptor binding SET domain protein 2 (NSD2) in an isogenic RCH-ACV NSD2 p.E1099K mutant (9B) (AID 1645876); note: nearly all actives have a fitted effect of over 70% in size; note: potency is the fitted concentration of half-maximal effect
# [4] = Primary qHTS for inhibitors of nuclear receptor binding SET domain protein 2 (NSD2) in an RCH-ACV wild type WT cells (2C) (AID 1645877); note: nearly all actives have a fitted effect of over 70% in size; note: potency is the fitted concentration of half-maximal effect
# [5] = target: Rap guanine nucleotide exchange factor 3 (Homo sapiens) (UniProt O95398); assay: Confirmatory qHTS for antagonist of cAMP-regulated guanine nucleotide exchange factor 3 (EPAC1) (AID 1645880); note: nearly all actives have a fitted effect of over 55% in size; note: potency is the fitted concentration of half-maximal effect
# In short: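 Nucleotide exchange uses 100 nM EPAC1, 250 nM RAP1B-BODIPY-GDP and 50 uM GDP, with compounds in a concentration-titration series. After 5 min at room temperature, fluorescence (480 nm ex/540 nm em) is read every 5 min for 30 min. Data are normalized to control ATA and DMSO.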
# [6] = target: Rap guanine nucleotide exchange factor 3 (Homo sapiens) (UniProt O95398); assay: Confirmatory qHTS for agonist of cAMP-regulated guanine nucleotide exchange factor 3 (EPAC1) (AID 1645881);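 note: EPAC1 catalysed release of BODIPY-GDP from Rap1B seen as fluorescence loss; nearly all actives have a fitted effect of over 75% in size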
# [7] = target: Rap guanine nucleotide exchange factor 4 (Homo sapiens) (UniProt Q8WZA2); assay: Confirmatory qHTS for agonist of cAMP-regulated guanine nucleotide exchange factor 4 (EPAC2) (AID 1645884);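 note: nucleotide exchange releases bodipy-GDP from Rap1 and this lowers its fluorescence; nearly all actives have a fitted effect of over 65% in size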
# Rap guanine nucleotide exchange factor 4 (Homo sapiens), sequence (Q8WZA2 whole entry, looked up): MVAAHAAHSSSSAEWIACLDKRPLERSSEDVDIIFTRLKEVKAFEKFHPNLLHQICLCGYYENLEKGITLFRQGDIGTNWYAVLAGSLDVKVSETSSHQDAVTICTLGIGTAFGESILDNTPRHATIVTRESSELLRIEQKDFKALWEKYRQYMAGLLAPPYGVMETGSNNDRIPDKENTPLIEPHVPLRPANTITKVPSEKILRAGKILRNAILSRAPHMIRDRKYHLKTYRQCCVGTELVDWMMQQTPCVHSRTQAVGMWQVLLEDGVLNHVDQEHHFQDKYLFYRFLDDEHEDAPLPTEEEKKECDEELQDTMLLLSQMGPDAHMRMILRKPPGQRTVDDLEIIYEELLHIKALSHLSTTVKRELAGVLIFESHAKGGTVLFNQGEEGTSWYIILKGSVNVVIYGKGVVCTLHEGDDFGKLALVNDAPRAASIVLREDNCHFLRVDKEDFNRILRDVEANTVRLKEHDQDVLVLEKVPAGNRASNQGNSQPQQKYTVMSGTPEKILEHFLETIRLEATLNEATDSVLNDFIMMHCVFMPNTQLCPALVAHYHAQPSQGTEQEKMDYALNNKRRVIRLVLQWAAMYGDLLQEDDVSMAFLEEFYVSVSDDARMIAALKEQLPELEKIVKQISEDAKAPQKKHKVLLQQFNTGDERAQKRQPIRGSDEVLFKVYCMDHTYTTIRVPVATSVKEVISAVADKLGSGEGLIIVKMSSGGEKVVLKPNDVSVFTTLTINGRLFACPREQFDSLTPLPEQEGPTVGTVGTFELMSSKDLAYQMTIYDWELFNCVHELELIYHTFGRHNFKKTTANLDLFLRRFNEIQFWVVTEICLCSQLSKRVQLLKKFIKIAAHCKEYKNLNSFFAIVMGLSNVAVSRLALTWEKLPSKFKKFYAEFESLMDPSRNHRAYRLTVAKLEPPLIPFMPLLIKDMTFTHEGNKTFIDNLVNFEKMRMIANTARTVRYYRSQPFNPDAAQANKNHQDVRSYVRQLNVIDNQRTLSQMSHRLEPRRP
# Cytochrome P450 2C9 (Homo sapiens), sequence (P11712 whole entry, looked up): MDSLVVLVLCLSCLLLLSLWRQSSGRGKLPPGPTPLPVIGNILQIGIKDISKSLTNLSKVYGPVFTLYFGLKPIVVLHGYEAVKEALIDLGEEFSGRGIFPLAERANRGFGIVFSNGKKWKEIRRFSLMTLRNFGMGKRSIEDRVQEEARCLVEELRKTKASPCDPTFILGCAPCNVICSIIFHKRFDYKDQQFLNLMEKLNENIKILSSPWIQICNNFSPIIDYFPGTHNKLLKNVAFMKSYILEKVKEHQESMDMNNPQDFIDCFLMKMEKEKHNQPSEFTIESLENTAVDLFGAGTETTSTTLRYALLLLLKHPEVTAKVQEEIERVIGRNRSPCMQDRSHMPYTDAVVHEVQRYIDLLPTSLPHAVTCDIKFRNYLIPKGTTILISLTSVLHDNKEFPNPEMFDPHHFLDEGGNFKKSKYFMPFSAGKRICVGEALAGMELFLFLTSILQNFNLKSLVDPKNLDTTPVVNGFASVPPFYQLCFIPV
# Rap guanine nucleotide exchange factor 3 (Homo sapiens), sequence (O95398 whole entry, looked up): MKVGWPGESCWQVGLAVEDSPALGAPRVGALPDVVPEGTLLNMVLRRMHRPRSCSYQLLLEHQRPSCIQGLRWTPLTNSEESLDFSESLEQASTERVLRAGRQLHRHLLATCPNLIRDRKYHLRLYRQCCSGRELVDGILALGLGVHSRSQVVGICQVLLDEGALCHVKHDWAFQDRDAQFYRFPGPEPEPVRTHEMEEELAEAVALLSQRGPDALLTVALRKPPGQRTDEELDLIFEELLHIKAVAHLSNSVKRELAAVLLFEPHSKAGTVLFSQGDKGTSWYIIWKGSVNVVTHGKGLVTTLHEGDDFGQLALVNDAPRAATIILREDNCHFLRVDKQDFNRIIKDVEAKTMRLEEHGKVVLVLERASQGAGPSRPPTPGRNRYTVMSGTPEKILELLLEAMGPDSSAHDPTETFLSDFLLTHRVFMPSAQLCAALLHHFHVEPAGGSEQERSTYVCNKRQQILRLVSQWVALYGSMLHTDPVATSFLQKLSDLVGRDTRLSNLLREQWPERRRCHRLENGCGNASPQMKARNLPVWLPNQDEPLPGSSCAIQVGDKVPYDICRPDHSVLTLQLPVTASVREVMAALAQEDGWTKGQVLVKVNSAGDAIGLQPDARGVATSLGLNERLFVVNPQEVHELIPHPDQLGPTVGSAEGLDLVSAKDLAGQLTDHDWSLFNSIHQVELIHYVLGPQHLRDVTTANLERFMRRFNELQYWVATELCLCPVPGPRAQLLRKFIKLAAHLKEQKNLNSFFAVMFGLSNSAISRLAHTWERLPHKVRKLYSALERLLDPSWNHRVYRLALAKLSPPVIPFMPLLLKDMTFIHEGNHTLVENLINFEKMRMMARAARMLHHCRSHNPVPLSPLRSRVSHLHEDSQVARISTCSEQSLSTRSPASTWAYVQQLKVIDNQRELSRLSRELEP
# Cytochrome P450 2D6 (Homo sapiens), sequence (P10635 whole entry, looked up): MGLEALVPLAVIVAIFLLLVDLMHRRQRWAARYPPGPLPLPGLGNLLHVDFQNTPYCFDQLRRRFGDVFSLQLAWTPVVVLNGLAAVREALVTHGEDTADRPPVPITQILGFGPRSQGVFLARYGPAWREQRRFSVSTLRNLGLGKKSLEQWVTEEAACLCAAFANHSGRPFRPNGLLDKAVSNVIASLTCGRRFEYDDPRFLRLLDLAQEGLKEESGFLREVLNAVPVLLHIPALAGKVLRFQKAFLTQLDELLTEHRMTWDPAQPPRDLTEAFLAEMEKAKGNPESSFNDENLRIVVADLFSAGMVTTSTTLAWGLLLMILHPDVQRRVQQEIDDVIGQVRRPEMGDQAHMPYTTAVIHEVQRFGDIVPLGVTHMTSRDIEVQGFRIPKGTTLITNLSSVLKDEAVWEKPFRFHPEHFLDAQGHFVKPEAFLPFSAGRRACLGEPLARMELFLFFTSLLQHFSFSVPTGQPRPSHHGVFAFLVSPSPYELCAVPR
smiles,measurement,setting,value
COc1cc(C=O)ccc1O,Potency,[1],inactive
same,Potency,[2],inactive
same,Potency,[3],inactive
same,Potency,[4],inactive
COC(=O)c1cc(Cl)ccc1NS(=O)(=O)C(F)(F)F,Potency,[1],inactive
same,Potency,[2],inactive
same,Potency,[3],inactive
same,Potency,[4],inactive
Cc1cc(O)c2c(O)c3c(O)cccc3cc2c1,Potency,[1],inactive
same,Potency,[2],3.09 µM (active)
same,Potency,[3],inactive
same,Potency,[4],inactive
CN1Cc2cc(C(=O)N3CCC(C4CCNCC4)CC3)ccc2NC(CC(=O)O)C1=O (centres undefined),Potency,[1],inactive
same,Potency,[2],inactive
same,Potency,[3],inactive
same,Potency,[4],inactive
CC(C(=O)O)c1ccc(/C=C2\CCCCC2=O)cc1 (centres undefined),Potency,[1],inactive
same,Potency,[2],inactive
same,Potency,[3],inactive
CCCCN(CCCC)C(C(N)=O)c1ccc(OC)cc1 (centres undefined),Potency,[1],0.776 µM (active)
same,Potency,[2],inactive
same,Potency,[3],inactive
same,Potency,[4],inactive
CN(C)CCOC1=Cc2ccccc2Sc2ccc(Cl)cc21,Potency,[1],1.1 µM (active)
same,Potency,[2],inactive
same,Potency,[4],16.8 µM (active)
CN1CCCN(C(c2ccccc2)c2ccc(Cl)cc2)CC1 (centres undefined),Potency,[1],0.0776 µM (active)
same,Potency,[2],inactive
same,Potency,[4],16.8 µM (active)
O=C1NC2CCCCN2C12CCN(CCCN1c3ccccc3CCc3ccc(Cl)cc31)CC2 (centres undefined),Potency,[1],2.45 µM (active)
same,Potency,[3],18.3 µM (active)
same,Potency,[4],21.1 µM (active)
CC(=O)/C=C/C=C1/C2CCC(C2)C1(C)C (centres undefined),Potency,[1],17.4 µM (active)
same,Potency,[3],inactive
same,Potency,[4],inactive
Nc1nc(=O)n([C@@H]2O[C@H](CO)[C@@H](O)[C@@H]2F)cc1I,Potency,[1],inactive
same,Potency,[3],1.68 µM (active)
CN(C)CCOC(c1ccccc1)c1ccc(Br)cc1 (centres undefined),Potency,[1],0.275 µM (active)
same,Potency,[2],inactive
same,Potency,[4],23.7 µM (active)
C[N+](C)(CCOc1ccccc1)Cc1cccs1,Potency,[1],0.123 µM (active)
same,Potency,[2],inactive
same,Potency,[4],26.6 µM (active)
CC1(C)O[C@@H]2C[C@H]3[C@@H]4C[C@H](F)C5=CC(=O)C=C[C@]5(C)[C@@]4(F)[C@@H](O)C[C@]3(C)[C@]2(C(=O)CO)O1,Potency,[1],inactive
same,Potency,[2],inactive
same,Potency,[4],0.8 nM (active) and 5.9 nM (active)
CC(C)(c1ccc(O)cc1)c1ccc(O)cc1,Potency,[1],43.9 µM (active)
same,Potency,[2],27.2 µM (active)
same,Potency,[5],inactive
same,Potency,[6],inactive
same,Potency,[7],inactive
Oc1ccc(CCNCCCCCCNCCc2ccccc2)cc1O,Potency,[1],24.5 µM (active)
same,Potency,[2],inactive
same,Potency,[4],16.8 µM (active)
CC(=O)OCC(=O)[C@@]1(O)[C@H](OC(C)=O)C[C@H]2[C@@H]3CCC4=CC(=O)C=C[C@]4(C)[C@@]3(F)[C@@H](O)C[C@@]21C,Potency,[1],inactive
same,Potency,[2],inactive
same,Potency,[4],0.0596 µM (active)
Cc1ncc(CO)c(CO)c1O,Potency,[1],inactive
same,Potency,[3],inactive
same,Potency,[4],inactive
CC(C)(C)c1nnc(NS(=O)(=O)c2ccccc2)s1,Potency,[1],inactive
same,Potency,[3],inactive
same,Potency,[4],inactive
O=C(NO)c1ccccc1,Potency,[1],inactive
same,Potency,[3],36.6 µM (active)
same,Potency,[4],25.9 µM (active)
CN(C(=O)C(Cl)Cl)c1ccc(OC(=O)c2ccco2)cc1,Potency,[1],inactive
same,Potency,[3],inactive
CCNC(=O)[C@@H]1CCCN1C(=O)[C@H](CCCN=C(N)N)NC(=O)[C@H](CC(C)C)NC(=O)CNC(=O)[C@H](Cc1ccc(O)cc1)NC(=O)[C@H](CO)NC(=O)[C@H](Cc1c[nH]c2ccccc12)NC(=O)[C@H](Cc1cnc[nH]1)NC(=O)[C@@H]1CCC(=O)N1 ([pGlu]HWSYGLRP-NHEt),Potency,[1],inactive
same,Potency,[2],inactive
same,Potency,[4],inactive
COC(=O)/C=C(/C)N,Potency,[1],inactive
same,Potency,[3],inactive
same,Potency,[4],inactive
CCCCCC[C@@H](CCC)C(=O)O,Potency,[1],inactive
same,Potency,[3],inactive
same,Potency,[4],inactive
CC(C)C(=O)Nc1cccc(C(F)(F)F)c1,Potency,[1],inactive
same,Potency,[3],inactive
Nc1cccc2c(N)cccc12,Potency,[1],2.99 µM (active)
same,Potency,[2],18.9 µM (active)
same,Potency,[3],24.3 µM (active)
same,Potency,[4],3.86 µM (active)
same,Potency,[5],inactive
same,Potency,[6],inactive
O=C(O)c1ccccc1Nc1cc(Cl)ccc1C(=O)O,Potency,[1],inactive
same,Potency,[3],inactive
Cc1c(N)cccc1C(F)(F)F,Potency,[1],inactive
same,Potency,[2],inactive
same,Potency,[3],inactive
same,Potency,[4],inactive
Cc1cc(OCCOCC[N+](C)(C)Cc2ccccc2)ccc1C(C)(C)CC(C)(C)C,Potency,[1],7.76 µM (active)
same,Potency,[3],1.19 µM (active)
same,Potency,[4],1.19 µM (active)
COC(=O)C1=C(C)NC(COC(N)=O)=C(C(=O)OC(C)C)C1c1cccc(Cl)c1Cl (centres undefined),Potency,[1],19.5 µM (active)
same,Potency,[2],4.36 µM (active)
same,Potency,[3],18.8 µM (active)
same,Potency,[4],11.9 µM (active)
same,Potency,[6],inactive
same,Potency,[7],inactive
C1=CC2C3C=CC(C3)C2C1 (centres undefined),Potency,[1],inactive
same,Potency,[3],inactive
same,Potency,[4],inactive
CCN(CC)CCOc1ccc(/C(=C(\Cl)c2ccccc2)c2ccccc2)cc1,Potency,[1],1.38 µM (active)
same,Potency,[3],15 µM (active) and 8.33 µM (active)
same,Potency,[4],11.9 µM (active) and 5.25 µM (active)
CC(=O)OCC(=O)[C@@]1(O)CCC2C3CCC4=CC(=O)CC[C@]4(C)C3[C@@H](O)C[C@@]21C (some centres undefined),Potency,[1],inactive
same,Potency,[3],inactive
same,Potency,[4],0.15 µM (active)
COc1cc2c(cc1OC)C(=O)CC2,Potency,[1],inactive
same,Potency,[2],inactive
same,Potency,[4],inactive
CCCCCOc1ccc(C2SC(=O)NC2=O)cc1OCC (centres undefined),Potency,[1],inactive
same,Potency,[2],7.76 µM (active)
same,Potency,[4],inactive
Cc1c(C)c2c(c(C)c1OC(=O)CCC(=O)OCCO)CC[C@@](C)(CCC[C@H](C)CCC[C@H](C)CCCC(C)C)O2,Potency,[1],12.3 µM (active)
same,Potency,[3],21.1 µM (active)
CCCCC/C=C\C/C=C\CCCCCCCC(=O)NC(C)c1ccccc1 (centres undefined),Potency,[1],3.89 µM (active)
same,Potency,[2],1.55 µM (active)
same,Potency,[4],16.8 µM (active)
CCCCCC(=O)O[C@]1(C(C)=O)CC[C@H]2[C@@H]3CCC4=CC(=O)CC[C@]4(C)[C@H]3CC[C@@]21C,Potency,[1],13.8 µM (active)
same,Potency,[2],4.9 µM (active)
same,Potency,[4],10.6 µM (active)
COC(=O)c1c(Cl)c(Cl)c(C(=O)OC)c(Cl)c1Cl,Potency,[1],inactive
same,Potency,[3],inactive
CCN(CC)CC(=O)OCC(=O)[C@@]1(O)CC[C@H]2[C@@H]3CCC4=CC(=O)CC[C@]4(C)[C@H]3[C@@H](O)C[C@@]21C,Potency,[1],inactive
same,Potency,[2],inactive
same,Potency,[4],0.0944 µM (active)
O=S(=O)(O)c1ccc2nc(-c3ccccc3)[nH]c2c1,Potency,[1],9.77 µM (active)
same,Potency,[3],inactive
same,Potency,[4],inactive
CC(C)=CCC/C(C)=C/CC/C(C)=C/C(=O)OCC(=O)[C@@]1(O)CC[C@H]2[C@@H]3CCC4=CC(=O)C=C[C@]4(C)[C@H]3[C@@H](O)C[C@@]21C,Potency,[1],inactive
same,Potency,[2],1.74 µM (active)
same,Potency,[4],4.73 µM (active)
Cc1ccc(-c2ccccc2C#N)cc1,Potency,[1],inactive
same,Potency,[3],inactive
O=C(Nc1ccc(S(=O)(=O)N2CCOCC2)cc1)c1cc(Cl)ccc1NS(=O)(=O)c1ccc(Cl)s1,Potency,[1],15.5 µM (active)
same,Potency,[2],0.0436 µM (active)
same,Potency,[3],inactive
same,Potency,[4],inactive
same,Potency,[5],35.2 µM (active)
CCCc1ccc(OCC(=O)N2CCN(C(=O)COc3ccc(CCC)cc3OC)CC2)c(OC)c1,Potency,[1],inactive
same,Potency,[3],inactive
same,Potency,[4],inactive
